# Bioassay records from PubChem.
# Only some compounds are listed: those with a hit (about 8.8% of all), similar ones and a draw of the others.
# HT1080 IDH1KD tx: kills HT-1080 cells with IDH1 knockdown; HT-1080 IDH1 knockdown viability, ATP luminescence, 48 h; actives 2% (n = 360,000); Potency, µM (highest dose often 46.1 µM), for inactives: at the highest dose activity, negative = toxicity, most hits filed as cytotoxic; AID 686971;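 also: potency is read from the fitted curve at half-maximal effect; 0% = DMSO wells and -100% = cell-free medium wells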
#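 HT-1080-IDH1KD cells (IDH1 knocked down), 750/well in RPMI with 5% FBS, treated with compound 48 h at 37 degrees C. Viability by CellTiter-Glo luminescence, normalised to DMSO and no-cell wells; concentration-response curves classed.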
# KB-3-1 tox: kills parental KB-3-1 adenocarcinoma cells; KB-3-1 viability, CellTiter-Glo ATP luminescence, 72 h; Potency, µM (top dose mostly 46.1 µM), usual class: cytotoxic; actives 1.4% (n = 400,000); also: potency is read from the fitted curve at half-maximal effect; nearly all actives have a fitted effect of over 60% in size
#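 Cytotoxicity in the drug-sensitive parental line KB-3-1 was scored as loss of CellTiter-Glo luminescence following 72 h incubation with compound. Values come from curve fitting of normalized concentration-response data.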
# KB-V1 MDR tox: kills drug-selected multidrug resistant KB-V1 cells | Potency, µM (top dose mostly 46.1 µM), hits mostly cytotoxic | AID 1347076 | actives 3.4% (n = 400,000) | KB-V1 MDR cells viability, CellTiter-Glo, 72 h; also: potency is read from the fitted curve at half-maximal effect; nearly all actives have a fitted effect of over 60% in size
#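 Potencies derive from concentration-effect curves fitted to normalized luminescence (CellTiter-Glo) of KB-V1 cells treated for 72 h at 37 degrees C in phenol-red-free DMEM containing 10% FBS.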
# IL1B secr inh: inflammasome signaling inhibition, IL-1 beta readout | THP-1 LPS/ATP IL-1B secretion, AlphaLISA, 16 h; active compounds read low | activity change, % at 57.5 µM | actives 4.7% (n = 360,000); in the data active = activity change below about -50%; inconclusive = mostly about -30% to -49%
#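 THP-1 cells pretreated 1 hr with compounds (up to 57.5 uM final), then stimulated with LPS (250 ng/mL final) plus ATP (1.25 mM final); secreted IL-1B measured by AlphaLISA after 16 hr, decreased signal indicating inhibition.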
# HT1080-NT tox: kills 2HG-producing HT-1080-NT fibrosarcoma cells. Potency, µM (doses to about 46.1 µM), for inactives: at the highest dose activity, negative = less viability, actives largely listed as cytotoxic. HT-1080-NT fibrosarcoma viability, CellTiter-Glo ATP luminescence, 48 h. AID 686970. actives 1.6% (n = 360,000);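 also: NT is the 2HG producing partner of a matched IDH1 knockdown line; potency is read from the fitted curve at half-maximal effect; 0% = DMSO-treated cells and -100% = media-only wells without cells; nearly all actives have a fitted effect of over 55% in size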
#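 Viability by CellTiter-Glo luminescence after 48 h compound exposure at 37C of HT-1080-NT cells (750/well, RPMI, 5% FBS). % activity scaled between DMSO wells and medium-only wells, then curve-fitted and categorized by curve class.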
# Active calls of the source: *; i = inactive; ? = inconclusive; / = not tested or not shown. Unless noted, calls follow the shape of the dose curve; as a rule, active = well fitted curve in the direction sought with a large enough effect; inconclusive = small, poorly fitted or top-dose-only effect, or another doubt; inactive = no such curve, though single readings can be large; an effect the other way counts as inactive or inconclusive. Unless noted, % is scaled to controls: 0 for no effect and ±100 for the full control effect.
SMILES,HT1080 IDH1KD tx,KB-3-1 tox,KB-V1 MDR tox,IL1B secr inh,HT1080-NT tox
COc1ccc(S(=O)(=O)NCc2ccc(C(=O)NCCN(C)Cc3ccccc3)cc2)cc1,-15%,i,i,-20,-28%
CCCCn1c(-c2csc(CC)c2)n[nH]c1=S,8%,i,i,16,1%
c1ccc(CNc2nnnn2-c2ccccc2)cc1,4%,?,21µM*,25,7%
CN(C)c1ccc(N/C=C/C(=O)C(C)(C)C)cc1,?,i,i,-98*,-21%
CCOc1ccc(NC(=O)C2CCCN(S(=O)(=O)c3cccc4nonc34)C2)cc1 (stereo not drawn),/,i,i,/,/
COC(=O)c1nn(-c2ccccc2)c(=O)cc1O,?,i,i,7,16%
COc1ccc(S(=O)(=O)/N=C2\C=C(Nc3ccc(O)cc3)C(=O)c3ccccc32)cc1,2.1µM*,5.2µM*,16µM*,-96*,1.8µM*
COc1cc(S(=O)(=O)NCCOC23CC4CC(CC(C4)C2)C3)c(OC)cc1Cl,6%,?,5.8µM*,-55*,9%
Cc1ccccc1Cn1nnc2c1C(=O)c1ccccc1C2=O,23µM*,?,13µM*,0,-9%
COc1ccc(-n2ncc3c2CC(C)(C)CC3NC(=O)c2ocnc2C)cc1 (stereo not drawn),-1%,i,i,-11,9%
O=C(OCn1ncc(Cl)c(Cl)c1=O)c1ccc(C(F)(F)F)cc1,?,7.3µM*,6.5µM*,-99*,?
COc1ccc(C2=CC(=O)N(Nc3ccccc3)C2=O)cc1,16µM*,i,i,-55*,?
O=C(CSc1nnc(CNC(=O)c2cccs2)o1)Nc1cccc(Cl)c1,5%,i,?,21,1%
CC(/C=N/NC(=O)CSc1nc(C)cc(C)n1)=C\c1ccccc1,-1%,i,?,-3,1%
CC(C)n1c(=O)c2oc3ccccc3c2n(CC(=O)Nc2ccccc2Cl)c1=O,/,i,i,/,/
CN(C)c1nc(SCC(=O)Nc2ccccc2)nc(N2CCOCC2)n1,-13%,i,?,-1,-2%
Cc1ccc(S(=O)(=O)N2CCC(C(=O)Nc3ccc(S(=O)(=O)N4CCOCC4)cc3)CC2)cc1,-15%,23µM*,16µM*,19,-1%
Cc1ccc2nc(SCC(=O)N3CCCc4ccccc43)nc(=O)n2c1,3%,i,18µM*,-14,10%
Cc1c(Cl)cccc1NC(=O)CCn1nc(C)c2c(C)n(-c3ccccc3)nc2c1=O,/,i,?,/,/
Cc1ccc2[nH]c3c(NCCN4CCOCC4)ncnc3c2c1,-16%,i,?,-5,-8%
CC(C)C(=O)N(Cc1cc2ccccc2[nH]c1=O)C(C)C,10%,i,16µM*,0,5%
COc1ccc(OC)c(NC(=O)Cn2cc(C=O)c3ccccc32)c1,-11%,i,i,46,-19%
COc1cccc(-c2nc(N3CCCCC3C)c3ccccc3n2)c1O (stereo not drawn),?,i,i,10,?
Cc1ccc(C(=O)NCCc2cc3ccc(C)c(C)c3[nH]c2=O)cc1[N+](=O)[O-],-6%,i,4.1µM*,-17,5%
CC(C)N(Cc1cc2ccccc2[nH]c1=O)C(=O)C(C)(C)C,6%,i,i,17,12%
CN(C)CCCNC(=O)c1cc2sc3ccccc3c2s1,18µM*,i,i,-118*,18µM*
Cc1c(C(=O)N2CCN(c3ncccn3)CC2)oc2ccc(Cl)cc12,-1%,i,i,-2,-7%
N#CCc1c(C#N)c(N)nc(N2CCN(Cc3ccc4c(c3)OCO4)CC2)c1C#N,-18%,?,21µM*,-28,-3%
COC(=O)[C@@]12C[C@@H](CC(=O)N3CCSCC3)C(=O)N(CCc3ccc(OC)c(OC)c3)C1=CCC(C)(C)C2,1%,i,?,?,2%
COc1ccc(C(=O)CN2C3=NCCCN3c3ccccc32)cc1OC,-11%,i,i,-9,-12%
